Source: PubChem BioAssay (National Center for Advancing Translational Sciences (NCATS))
CtBP-E1A inh – qHTS Assay for Inhibitors of the CtBP/E1A Interaction; CtBP / adenovirus E1A interaction (AlphaScreen); AlphaScreen GST-E1A/His-CtBP binding, 1536-well; active compounds read low; activity change, % (concentration not given with the values); 340,000 compounds, 0.49% hits
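In 5 uL wells, 23 nL compound meets equimolar GST-E1A and His-CtBP (5X stock 125 nM each) for 2 h, 37 °C. Beads (5X, 50 ug/mL) then 1 h, 37 °C, dark.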
pAkt inh – HTS Assay for Inhibitors of Akt Phophorylation: Primary Screen | activity change, % for hits at 50 µM | Neuro2A IGF-stimulated pAkt S473 HTRF, 20 min; active compounds read low | 360,000 compounds, 0.32% hits; in the data active = activity change below about -80%; inconclusive = mostly about -51% to -80%
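Neuro2A cells (4,500/well, DMEM with 0.5% FBS) were treated with compound at a single 50 µM final concentration, stimulated with 6 nM IGF for 20 min at 37 °C, and lysed. Phospho-Akt Ser473 was read by HTRF as 665/615 ratio ×10^4.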
Six1-Eya2 inh – qHTS Assay for Inhibitors of the Six1/Eya2 Interaction; activity change, % (test concentration not listed); Homeobox protein SIX1 (Homo sapiens) + Protein phosphatase EYA2 (Homo sapiens), …; AlphaScreen GST-Six1/His-Eya2 binding, biochemical; active compounds read low; 360,000 compounds, 0.56% hits; AID 651725, 2012
Target sequence (O00167 whole entry, looked up): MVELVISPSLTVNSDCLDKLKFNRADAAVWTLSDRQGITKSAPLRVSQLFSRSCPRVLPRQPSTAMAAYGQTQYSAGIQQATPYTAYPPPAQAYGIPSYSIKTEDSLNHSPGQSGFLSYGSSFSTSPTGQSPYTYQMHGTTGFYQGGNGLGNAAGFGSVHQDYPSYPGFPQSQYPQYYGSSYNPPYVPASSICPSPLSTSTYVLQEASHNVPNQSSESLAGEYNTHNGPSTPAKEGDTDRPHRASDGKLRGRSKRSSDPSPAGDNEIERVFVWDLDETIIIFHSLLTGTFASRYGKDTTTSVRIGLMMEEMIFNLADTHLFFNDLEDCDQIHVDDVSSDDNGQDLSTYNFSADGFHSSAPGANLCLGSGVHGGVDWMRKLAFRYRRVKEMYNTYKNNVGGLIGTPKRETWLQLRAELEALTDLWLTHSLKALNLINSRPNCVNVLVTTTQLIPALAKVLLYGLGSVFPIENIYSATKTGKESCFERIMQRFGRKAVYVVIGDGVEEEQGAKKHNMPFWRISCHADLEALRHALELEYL
Target sequence (Q15475 whole entry, looked up): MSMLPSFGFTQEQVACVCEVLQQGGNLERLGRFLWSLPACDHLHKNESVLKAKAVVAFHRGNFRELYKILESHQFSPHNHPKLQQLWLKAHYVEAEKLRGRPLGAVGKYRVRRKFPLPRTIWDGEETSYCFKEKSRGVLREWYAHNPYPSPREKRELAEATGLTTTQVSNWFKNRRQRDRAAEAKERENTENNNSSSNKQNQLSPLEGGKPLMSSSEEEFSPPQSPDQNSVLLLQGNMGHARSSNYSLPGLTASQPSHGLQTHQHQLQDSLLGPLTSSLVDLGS
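Compounds are tested against tagged Six1 and Eya2 proteins bridged by glutathione donor and nickel acceptor beads; after a one-hour incubation at 37 °C without light, AlphaScreen emission is recorded.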
CCT modulator – High-Throughput Screening for Modulators of Cytosolic Chaperonin Activity. purified chaperonin ATPase assay, HTRF ADP detection, 30 min. activity change, % (no concentration beside the values), hits read low. 360,000 compounds, 0.3% hits. AID 651819, 2012; in the data active = activity change below about -30%
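TRiC (40 or 20 nM final, by batch activity) in 30 mM Tris pH 7.4, 100 mM KCl, 5 mM MgCl2, 1 mM DTT was treated with compound at 76 uM single dose, then 10 uM ATP, 30 min at 37 °C. ADP was read by HTRF Transcreener.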
Numbers without * were called inactive; i = inactive; ? = inconclusive; / = no result given. A selection: hits, their analogues and other compounds. The true share with any hit is near 1.3%. Rule as the data show it, unless noted: active = activity change below about -65%; inconclusive = mostly about -30% to -63%; inactive = weaker than that. % is scaled to controls: 0 for no effect and ±100 for the full control effect.

SMILES | CtBP-E1A inh | pAkt inh | Six1-Eya2 inh | CCT modulator
O=C(NN=Cc1ccccc1O)C(O)c1ccccc1 (stereo not given) | -68* | i | ? | -1
c1cnc2c(c1)ccc1cccnc12 | -76* | i | -90* | -3
Cc1nonc1C(=O)N/N=C/c1ccncc1 | / | i | -7 | 1
Nc1nnnn1/N=C/c1cc(Br)ccc1O | -94* | i | -92* | 0
O=C(NCc1ccccn1)c1ccc(CS(=O)(=O)Cc2ccc(Cl)cc2)o1 | 6 | -126%* | 5 | 1
CCCCc1c(O)nc(SCC(=O)N2CCOCC2)n(-c2ccccc2C)c1=O | 0 | -113%* | 2 | 0
COC(=O)c1ccccc1NC1=C/C(=N\S(=O)(=O)c2ccc(C(=O)O)cc2)c2ccccc2C1=O | -80* | i | ? | 0
Oc1c(Cl)cc(Cl)cc1CNc1nccs1 | -83* | i | -65* | 2
COc1ccc(C(CCN2CCCC(C)C2)c2c(OC)cc(OC)c3c(-c4ccccc4)cc(=O)oc23)cc1 (stereo not given) | -10 | i | -13 | 1
COc1ccc(/C=N/NC(=O)c2ccn[nH]2)cc1Cn1nc(C)c([N+](=O)[O-])c1C | / | i | -2 | 2
CCN(CC)CCCN1C(=O)C(O)=C(C(=O)c2cc3ccccc3o2)C1c1ccccn1 (stereo not given) | -1 | -95%* | -2 | -4
CCCN1CCC2(CC1)NC(C(=O)O)Cc1c2[nH]c2ccccc12 (stereo not given) | -2 | i | 1 | -2
COc1ccc(O)c(/C=N/NC(=O)c2cc(=O)[nH]c3ccccc23)c1 | ? | i | -92* | -2
CCOC(=O)c1ccc(NC(=O)CCc2nc(-c3ccccc3Cl)no2)cc1 | 1 | i | 4 | 0
COc1cc(/C=N/NC(=O)CNC(=O)c2ccco2)ccc1O | 14 | i | 3 | -1
C#CCCc1cocc1/C=[N+](\[O-])c1ccc(C(=O)OCC)cc1 | -26 | i | 3 | 0
Cc1cc(C)c(NC(=O)CN(C)C(=O)CNC(=O)c2cccs2)c(C)c1 | 2 | i | 0 | 1
COc1ccccc1-n1cnnc1SCC(=O)NCc1cccs1 | 5 | -111%* | 5 | 0
O=C1Nc2cc3c(cc2C1=O)sc1ccccc13 | 3 | i | -1 | -1
COc1cc(NC(=O)Nc2ccc(Cl)c(Cl)c2)c(C(=O)O)cc1OC | -18 | i | -14 | -1
COC(=O)c1ccc(NC(=O)C2CC(=O)N(c3cc(C)ccc3C)C2)cc1 (stereo not given) | 1 | -105%* | -7 | -2
CC(/C=C/c1ccccc1)=N\Nc1nc(-c2ccccc2)cs1 | -4 | i | -2 | -70*
O=C(NNC(=S)Nc1ccc(Cl)c(Cl)c1)c1ccccn1 | / | i | -90* | -2
CN(C)c1ccc(C(c2ccc(N(C)C)cc2)C(O)c2ccccc2)cc1 (stereo not given) | -2 | i | -65* | -18
Cc1nn(Cc2ccc(C(=O)NC(C)(C)C)o2)c(C)c1Br | 6 | i | -2 | -1
SMILES | CtBP-E1A inh | pAkt inh | Six1-Eya2 inh | CCT modulator
COc1cccc(C=NNC(=O)c2ccncc2)c1O | -94* | i | -80* | 1
CCCOc1ccc(/C=N/Nc2cc(N3CCOCC3)ncn2)c(O)c1 | / | i | -18 | -5
CCOC(=O)CN1N=C(/C=C/c2ccc(OCC)cc2)CCC1=O | 5 | i | -1 | -8
O=C(COc1ccc(C(=S)N2CCOCC2)cc1)N1CCOCC1 | 3 | i | 1 | 1
O=C(Nc1nc(-c2ccc(S(=O)(=O)N3CCCCCC3)cc2)cs1)c1cccs1 | -70* | i | ? | 0
COc1ccc(NS(=O)(=O)c2ccc(-c3cnc(C4CC4)o3)cc2)cc1OC | / | / | -10 | -66*
